Screening results as filed in PubChem.
Hits are enriched below; roughly 6.8% of the tested compounds scored in any of these assays.
Spn MK inh: S. pneumoniae MK inhibitors, primary screen, biochemical, PK/LDH-coupled NADH absorbance | mevalonate kinase [Streptococcus pneumoniae D39] | purified MK, PK/LDH-coupled NADH absorbance 340 nm | inhibition, % at 10 µM | 65,000 compounds, 0.48% hits;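 active = ranked among the strongest by inhibition in the single 10 µM screen, a fixed top-ranked set picked for dose follow-up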
Spn PMK inh: S. pneumoniae PMK inhibitors, primary screen, biochemical, mevalonate pathway, pilot trial included | phosphomevalonate kinase (Streptococcus pneumoniae D39) | purified PMK, PK/LDH-coupled NADH absorbance 340 nm | inhibition, % at 10 µM | 65,000 compounds, 0.49% hits;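 active = top-ranked compounds by inhibition in the single 10 µM screen, taking a fixed number of the strongest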
NADH coupling: inhibitors of PK/LDH coupling enzymes, profiling panel, artefact control, biochemical, MLSMR library | IC50, µM (highest dose often 10 µM) | 65,000 compounds, 0.02% hits | coupled PK/LDH NADH assays, four targets;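 active = single-dose screening hits from any of four coupled enzyme assays that gave an IC50 when retested across doses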;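 note: the DPM-DC format reads NADH fluorescence rather than 340 nm absorbance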
Spn DPM-DC inh: S. pneumoniae DPM-DC inhibitors, primary screen, biochemical, PK/LDH-coupled NADH fluorescence; calls only at 10 µM; AID 556, 2006; purified DPM-DC; 65,000 compounds, 0.49% hits; diphosphomevalonate decarboxylase (Streptococcus pneumoniae D39);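 active = the 320 compounds with the highest percent inhibition in the single-dose primary screen, excluding strongly autofluorescent ones, cut at about 32% in these data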;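 note: kinetic rate of NADH fluorescence loss reporting ADP formed by the decarboxylase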
Fluor 339 460: intrinsic fluorescence of library compounds, ex339/em460 – biochemical, MLSMR library, data from DPM-DC assay, artefact control, profiling panel; 65,000 compounds, 5.5% hits; compound autofluorescence, ex339/em460 nm, NADH buffer; active compounds read high; 1 = no-compound wells, NADH background; AID 709, 2007; fluorescence fold increase at 10 µM;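 active = at 10 µM, mean starting fluorescence two-fold or more over control wells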;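 note: signal is the first read of a kinetic run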
A340 absorber: compound light absorbance at 340 nm, profiling panel, artefact control, biochemical, MLSMR library, data from PS, PMK, MK assays; compound absorbance at 340 nm, fold over control; 65,000 tested, under 10 active; AID 708, 2007; fold change at 10 µM;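 active = at 10 µM dose, initial 340 nm absorbance at least 2 fold that of control wells; inactive = change under 2 fold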;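 note: initial absorbance extrapolated from kinetic A340 decline of NADH oxidation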
Each line names hits and unclear results; the compound was inactive in the other large screens.

Cc1cc(C)n2nc(C)[n+](C)c2n1	none
CC(=O)N1CC(=O)Nc2ccc(Cl)cc2C1c1ccc(F)cc1 (stereo not drawn)	none
COc1ccc(CCNC(=O)c2c(N)n(CCN3CCOCC3)c3nc4ccccc4nc23)cc1	Fluor 339 460 3.36 (not shown: Spn DPM-DC inh)
NCC1(CC(=O)O)CCCCC1	none
CN(Cc1ccccc1)Cc1ccccc1OC(=O)N(C)C	none
Cc1ccc2cc3cc(C(=O)N4CCC5(CC4)OCCO5)oc3nc2c1	Fluor 339 460 3.52
